# Results from PubChem BioAssay AID1159580 (chemical genetic matrix, 2015).
# Values joined by “and” are separate entries in the source; they are usually repeats but may differ in a detail not shown here. Identical values can stand only once. About 2,000 (36%) of roughly 5,500 compounds were called active. Another 18% or so got no clear call; they are omitted. Some of the results follow. Values without a mark were called inactive. Rule as the data show it: active = normalized growth mostly below about 0.91 (no sharp cut-off); inconclusive = no clear call, values can overlap the other calls; inactive = mostly above about 0.92.
# Assay: chemical genetic growth profiling, strain panel (AID 1159580);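 also: tested at 20 µM; growth read once vehicle control cultures reached saturation at 30 °C; 1 = growth at the plate median or of vehicle wells; lower values mean less growth of the strain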
# Details: S. cerevisiae deletion strains, growth OD
structure (smiles),measurement,setting,value
CC(C)CCCC(C)C1CCC2C3CC(=O)[C@H]4C[C@@H](O)CC[C@]4(C)C3CC[C@]12C (stereo partly drawn),normalized growth,"locus YAL021C, strain ccr4, hits give low values",0.997
same,normalized growth,"locus YAL026C, strain drs2, hits give low values",0.98
same,normalized growth,"locus YAL030W, strain snc1, hits give low values",1.01
same,normalized growth,"locus YBL061C, strain skt5, hits give low values",1
same,normalized growth,"locus YBR009C, strain hhf1, hits give low values",1
same,normalized growth,"locus YBR021W, strain FUR4, hits give low values",1.06
same,normalized growth,"locus YBR023C, strain chs3, hits give low values",1
same,normalized growth,"locus YBR171W, strain sec66, hits give low values",1
same,normalized growth,"locus YBR229C, strain ROT2, hits give low values",1.02
same,normalized growth,"locus YBR231C, strain swc5, hits give low values",0.975
same,normalized growth,"locus YBR279W, strain paf1, hits give low values",1.01
same,normalized growth,"locus YCL011C, strain gbp2, hits give low values",1.02
same,normalized growth,"locus YCL016C, strain dcc1, hits give low values",1.01
same,normalized growth,"locus YCL029C, strain bik1, hits give low values",1.01
same,normalized growth,"locus YCL061C, strain MRC1, hits give low values",1.01
same,normalized growth,"locus YCL069W, strain vba3, hits give low values",1.03
same,normalized growth,"locus YCR088W, strain abp1, hits give low values",1
same,normalized growth,"locus YDL005C, strain med2, hits give low values",1.01
same,normalized growth,"locus YDL035C, strain GPR1, hits give low values",1.01
same,normalized growth,"locus YDL040C, strain nat1, hits give low values",1.01
same,normalized growth,"locus YDL074C, strain BRE1, hits give low values",1.05
same,normalized growth,"locus YDL101C, strain DUN1, hits give low values",1.02
same,normalized growth,"locus YDL185W, strain tfp1, hits give low values",1.07
same,normalized growth,"locus YDL192W, strain arf1, hits give low values",1.02
same,normalized growth,"locus YDR001C, strain nth1, hits give low values",1.02
same,normalized growth,"locus YDR069C, strain doa4, hits give low values",1
same,normalized growth,"locus YDR101C, strain arx1, hits give low values",1.01
same,normalized growth,"locus YDR137W, strain rgp1, hits give low values",0.908
same,normalized growth,"locus YDR150W, strain NUM1, hits give low values",1
same,normalized growth,"locus YDR159W, strain sac3, hits give low values",0.963
same,normalized growth,"locus YDR162C, strain NBP2, hits give low values",1.04
same,normalized growth,"locus YDR195W, strain ref2",1.01
same,normalized growth,"locus YDR297W, strain sur2, hits give low values",1
same,normalized growth,"locus YDR318W, strain mcm21, hits give low values",1.01
same,normalized growth,"locus YDR334W, strain swr1, hits give low values",1.02
same,normalized growth,"locus YDR335W, strain msn5, hits give low values",1.02
same,normalized growth,"locus YDR388W, hits give low values",1.01
same,normalized growth,"locus YDR392W, strain spt3, hits give low values",0.942
same,normalized growth,"locus YDR502C, strain sam2, hits give low values",1.01
same,normalized growth,"locus YEL003W, strain gim4, hits give low values",1.01
same,normalized growth,"locus YEL037C, strain rad23, hits give low values",1
same,normalized growth,"locus YEL061C, strain CIN8 (second series), hits give low values",1.01
same,normalized growth,"locus YEL061C, strain CIN8, hits give low values",1
same,normalized growth,"locus YER015W, strain faa2, hits give low values",1
same,normalized growth,"locus YER016W, strain bim1, hits give low values",1.01
same,normalized growth,"locus YER110C, hits give low values",1
same,normalized growth,"locus YER111C, strain swi4, hits give low values",1
same,normalized growth,"locus YER155C, strain BEM2 (second series), hits give low values",1.07
same,normalized growth,"locus YER155C, strain BEM2, hits give low values",0.997
same,normalized growth,"locus YER167W, strain BCK2, hits give low values",1.03
same,normalized growth,"locus YFR010W, strain ubp6, hits give low values",1.02
same,normalized growth,"locus YGL078C, strain dbp3, hits give low values",1.01
same,normalized growth,"locus YGL086W, strain mad1, hits give low values",1.03
same,normalized growth,"locus YGL167C, strain pmr1, hits give low values",0.998
same,normalized growth,"locus YGL173C, strain kem1, hits give low values",1
same,normalized growth,"locus YGL227W, strain vid30, hits give low values",1.01
same,normalized growth,"locus YGL240W, strain doc1, hits give low values",0.904
same,normalized growth,"locus YGL248W, strain PDE1, hits give low values",1.01
same,normalized growth,"locus YGL253W, strain hxk2, hits give low values",1.02
same,normalized growth,"locus YGR135W, strain pre9, hits give low values",1
same,normalized growth,"locus YGR252W, strain gcn5, hits give low values",1.06
same,normalized growth,"locus YHR013C, strain ard1, hits give low values",1.01
same,normalized growth,"locus YHR027C, strain rpn1, hits give low values",1.01
same,normalized growth,"locus YHR030C, strain SLT2, hits give low values",1.02 and 1.05
same,normalized growth,"locus YHR079C, strain IRE1 (second series), hits give low values",0.99
same,normalized growth,"locus YHR079C, strain IRE1, hits give low values",1.04
same,normalized growth,"locus YHR094C, strain hxt1, hits give low values",1.01
same,normalized growth,"locus YHR129C, strain ARP1, hits give low values",1.02
same,normalized growth,"locus YHR142W, strain chs7, hits give low values",1.04
same,normalized growth,"locus YHR200W, strain rpn10, hits give low values",1.03
same,normalized growth,"locus YIL066C, strain RNR3, hits give low values",1.04
same,normalized growth,"locus YIL073C, strain SPO22, hits give low values",1.05
same,normalized growth,"locus YIL125W, strain kgd1, hits give low values",0.998
same,normalized growth,"locus YIR030C, strain dcg1, hits give low values",1.01
same,normalized growth,"locus YJL092W, strain hpr5, hits give low values",1.02
same,normalized growth,"locus YJL095W, strain BCK1 (second series), hits give low values",1.01
same,normalized growth,"locus YJL095W, strain BCK1, hits give low values",1.03
same,normalized growth,"locus YJL115W, strain asf1, hits give low values",0.991
same,normalized growth,"locus YJL129C, strain trk1, hits give low values",1.04
same,normalized growth,"locus YJL134W, strain LCB3, hits give low values",1.01
same,normalized growth,"locus YJL154C, strain vps35, hits give low values",1.02
same,normalized growth,"locus YJL164C, strain tpk1, hits give low values",1.01
same,normalized growth,"locus YJL166W, strain qcr8, hits give low values",1.06
same,normalized growth,"locus YJL168C, strain set2, hits give low values",1
same,normalized growth,"locus YJL187C, strain SWE1 (second series), hits give low values",1.01
same,normalized growth,"locus YJL187C, strain SWE1, hits give low values",1.02
same,normalized growth,"locus YJR043C, strain POL32, hits give low values",1.05
same,normalized growth,"locus YJR066W, strain TOR1, hits give low values",0.998
same,normalized growth,"locus YKL009W, strain mrt4, hits give low values",1.01
same,normalized growth,"locus YKL068W, hits give low values",1.02
same,normalized growth,"locus YKL085W, strain MDH1 (second series), hits give low values",1.01
same,normalized growth,"locus YKL085W, strain MDH1, hits give low values",1.01
same,normalized growth,"locus YKL160W, strain elf1, hits give low values",1.02
same,normalized growth,"locus YKL190W, strain CNB1, hits give low values",1.02
same,normalized growth,"locus YKR001C, strain vps1, hits give low values",1.02
same,normalized growth,"locus YKR026C, strain gcn3, hits give low values",1
same,normalized growth,"locus YKR091W, strain srl3, hits give low values",1.01
same,normalized growth,"locus YLL001W, strain dnm1, hits give low values",0.982
same,normalized growth,"locus YLL026W, hits give low values",0.999
same,normalized growth,"locus YLL041C, strain sdh2, hits give low values",1.01
same,normalized growth,"locus YLR027C, strain aat2, hits give low values",0.99
same,normalized growth,"locus YLR039C, strain RIC1, hits give low values",0.767
same,normalized growth,"locus YLR058C, strain SHM2, hits give low values",1.01
same,normalized growth,"locus YLR102C, strain apc9, hits give low values",1.01
same,normalized growth,"locus YLR113W, strain HOG1, hits give low values",0.986
same,normalized growth,"locus YLR221C, strain rsa3, hits give low values",0.991
same,normalized growth,"locus YLR258W, strain gsy2, hits give low values",0.994
same,normalized growth,"locus YLR262C, strain YPT6 (second series), hits give low values",0.76 (active)
same,normalized growth,"locus YLR262C, strain YPT6, hits give low values",0.831
same,normalized growth,"locus YLR268W, strain sec22, hits give low values",1.03
same,normalized growth,"locus YLR320W, strain mms22, hits give low values",1.02
same,normalized growth,"locus YLR330W, strain CHS5, hits give low values",1.01
same,normalized growth,"locus YLR342W, strain FKS1 (second series), hits give low values",1.02
same,normalized growth,"locus YLR342W, strain FKS1, hits give low values",1.01
same,normalized growth,"locus YLR357W, strain rsc2, hits give low values",1.04
same,normalized growth,"locus YLR370C, strain arc18, hits give low values",1.02
same,normalized growth,"locus YLR371W, strain rom2, hits give low values",1
same,normalized growth,"locus YLR384C, strain iki3, hits give low values",0.99
same,normalized growth,"locus YLR418C, strain cdc73, hits give low values",1.08
same,normalized growth,"locus YML016C, strain PPZ1, hits give low values",0.995
same,normalized growth,"locus YML032C, strain rad52, hits give low values",1
same,normalized growth,"locus YML120C, strain ndi1, hits give low values",1.02
same,normalized growth,"locus YML124C, strain tub3, hits give low values",1
same,normalized growth,"locus YMR058W, strain fet3, hits give low values",1.01
same,normalized growth,"locus YMR078C, strain ctf18, hits give low values",1.04
same,normalized growth,"locus YMR125W, strain sto1, hits give low values",1.02
same,normalized growth,"locus YMR129W, hits give low values",1
same,normalized growth,"locus YMR205C, strain PFK2, hits give low values",1.02
same,normalized growth,"locus YMR223W, strain ubp8, hits give low values",1.01
same,normalized growth,"locus YMR231W, strain pep5, hits give low values",1.02
same,normalized growth,"locus YMR307W, strain GAS1, hits give low values",1.12
same,normalized growth,"locus YNL067W, strain RPL9B, hits give low values",1.03
same,normalized growth,"locus YNL071W, strain lat1, hits give low values",1.02
same,normalized growth,"locus YNL183C, strain NPR1, hits give low values",1
same,normalized growth,"locus YNL209W, strain ssb2, hits give low values",1.01
same,normalized growth,"locus YNL233W, strain BNI4, hits give low values",1.04
same,normalized growth,"locus YNL248C, strain rpa49, hits give low values",1
same,normalized growth,"locus YNL250W, strain rad50, hits give low values",1
same,normalized growth,"locus YNL271C, strain bni1, hits give low values",1
same,normalized growth,"locus YNL298W, strain CLA4, hits give low values",1.01
same,normalized growth,"locus YNL307C, strain MCK1, hits give low values",1.04
same,normalized growth,"locus YNL322C, strain KRE1 (second series), hits give low values",1.01
same,normalized growth,"locus YNR049C, strain mso1, hits give low values",1
same,normalized growth,"locus YNR052C, strain pop2, hits give low values",0.997
same,normalized growth,"locus YOL006C, strain TOP1, hits give low values",1.14
same,normalized growth,"locus YOL012C, strain htz1",1.15
same,normalized growth,"locus YOL147C, strain pex11, hits give low values",1.01
same,normalized growth,"locus YOR001W, strain rrp6, hits give low values",0.969
same,normalized growth,"locus YOR061W, strain CKA2, hits give low values",1.02
same,normalized growth,"locus YOR069W, strain VPS5, hits give low values",1
same,normalized growth,"locus YOR070C, strain gyp1, hits give low values",0.989
same,normalized growth,"locus YOR080W, strain dia2, hits give low values",0.998
same,normalized growth,"locus YOR083W, strain WHI5, hits give low values",1.02
same,normalized growth,"locus YOR106W, strain vam3, hits give low values",1.02
same,normalized growth,"locus YOR136W, strain idh2, hits give low values",1
same,normalized growth,"locus YOR144C, strain elg1, hits give low values",1
same,normalized growth,"locus YOR184W, strain ser1, hits give low values",1.04
same,normalized growth,"locus YOR231W, strain MKK1, hits give low values",1.02
same,normalized growth,"locus YOR265W, strain rbl2, hits give low values",1
same,normalized growth,"locus YOR270C, strain vph1, hits give low values",1.04
same,normalized growth,"locus YOR290C, strain snf2, hits give low values",1.03
same,normalized growth,"locus YOR316C, strain cot1, hits give low values",1
same,normalized growth,"locus YPL051W, strain arl3, hits give low values",0.985
same,normalized growth,"locus YPL055C, strain LGE1, hits give low values",1.07
same,normalized growth,"locus YPL078C, strain atp4, hits give low values",1.02
same,normalized growth,"locus YPL106C, strain sse1, hits give low values",1.02
same,normalized growth,"locus YPL240C, strain hsp82, hits give low values",1.01
same,normalized growth,"locus YPL256C, strain CLN2, hits give low values",1.04
same,normalized growth,"locus YPR119W, strain clb2, hits give low values",1
same,normalized growth,"locus YPR141C, strain kar3, hits give low values",1.01
same,normalized growth,"locus YPR163C, strain tif3, hits give low values",1.01
same,normalized growth,"locus YPR167C, strain met16, hits give low values",0.995
same,normalized growth,"strain wtn01, hits give low values",1.03
